Among all 39,000 compounds or so, about 3,300 (8.5%) were called active. This excerpt belongs to a sample that is enriched for actives.
What follows are compounds tested on HepG2 (assay: cytotoxicity call (relative viability < 0.9)). Details: 10 µM.

Row | SMILES | cytotoxicity call
1 | CC(C)c1c(C(=O)Nc2ccccc2)c(-c2ccccc2)c(-c2ccc(F)cc2)n1CCC(O)CC(O)CC(=O)[O-].[Ca+2] (stereo not drawn) | inactive
2 | O=C(N/N=C/[C@H](O)[C@H](O)[C@@H](O)[C@@H](O)CO)c1ccccn1 | inactive
3 | CC(C)CC#Cc1ccc2c(c1)O[C@H](CN(C)C(=O)Cc1ccccn1)[C@@H](C)CN([C@@H](C)CO)S2(=O)=O | inactive
4 | C[C@@H]1CN([C@H](C)CO)C(=O)c2cc(NC(=O)Nc3ccc(C(F)(F)F)cc3)ccc2O[C@@H](C)CCCCO[C@H]1CN(C)S(C)(=O)=O | active
5 | C[C@H](CO)N1C[C@H](C)[C@@H](CN(C)C(=O)Nc2ccccc2C(F)(F)F)OCc2ccccc2-c2ccccc2C1=O | inactive
6 | OCc1cc(O)c2c(O)c3c(O)cccc3c(O[C@@H]3O[C@H](CO)[C@H](O)[C@@H](O)[C@H]3O)c2c1 | inactive
7 | CCCCCCOc1cccc(N)c1 | inactive
8 | CCN(CC)C(=S)SSC(=S)N(CC)CC | active
9 | C[C@H](CO)N1C[C@H](C)[C@H](CN(C)CC2CCCCC2)OCCCC[C@H](C)Oc2ccc(NC(=O)Cc3ccccc3)cc2C1=O | inactive
10 | C[C@@H](O)C#Cc1ccc2c(c1)O[C@H](CN(C)C(=O)c1ccncc1)[C@@H](C)CN([C@@H](C)CO)S2(=O)=O | inactive
11 | C[C@@H]1CCCCO[C@H](CN(C)C(=O)c2ccccc2)[C@@H](C)CN([C@H](C)CO)C(=O)c2cc(NC(=O)Nc3ccccc3)ccc2O1 | inactive
12 | COc1cccc(NC(=O)N(C)C[C@@H]2Oc3cc(C#Cc4ccncc4)ccc3S(=O)(=O)N([C@H](C)CO)C[C@H]2C)c1 | active
13 | O=C(C[C@@H]1C[C@@H]2c3cc(NC(=O)C4CCOCC4)ccc3O[C@@H]2[C@@H](CO)O1)NCc1cc(F)ccc1F | inactive
14 | COc1ccc(S(=O)(=O)N(C)C[C@H]2OCCCC[C@@H](C)Oc3ccc(NC(=O)Nc4ccc(C(F)(F)F)cc4)cc3C(=O)N([C@H](C)CO)C[C@@H]2C)cc1 | inactive
15 | C[C@@H]1CN([C@H](C)CO)C(=O)Cc2cc(NC(=O)Nc3ccc4c(c3)OCO4)ccc2O[C@H]1CN(C)Cc1ccc(C(=O)Nc2ccccc2N)cc1 | inactive
16 | C[C@@H]1CN([C@H](C)CO)C(=O)c2cc(NC(=O)C3CCCCC3)ccc2O[C@@H](C)CCCCO[C@@H]1CN(C)S(=O)(=O)c1ccc(F)cc1 | inactive
17 | C[C@@H]1CN([C@@H](C)CO)C(=O)c2cc(NS(=O)(=O)c3cccs3)ccc2O[C@@H](C)CCCCO[C@H]1CN(C)C(=O)Nc1ccc(F)cc1 | inactive
18 | C[C@H](CO)N1C[C@H](C)[C@@H](CN(C)C(=O)NC2CCCCC2)OCCCC[C@H](C)Oc2ccc(NC(=O)Nc3ccccc3)cc2C1=O | inactive
19 | Cc1noc(C)c1S(=O)(=O)N(C)C[C@@H]1Oc2ccc(NC(=O)Cn3cnnn3)cc2CC(=O)N([C@@H](C)CO)C[C@@H]1C | inactive
20 | C[C@H](CO)N1C[C@H](C)[C@@H](CN(C)C(=O)Nc2ccc(C(F)(F)F)cc2)Oc2ccc(NC(=O)Cc3ccccc3)cc2C1=O | inactive
21 | C[C@@H]1CN([C@@H](C)CO)C(=O)c2cccc(NS(=O)(=O)c3cn(C)cn3)c2O[C@@H]1CN(C)Cc1ccc(C(=O)O)cc1 | inactive
22 | C[C@@H]1CN([C@@H](C)CO)C(=O)c2cc(NC(=O)c3ccncc3)ccc2O[C@@H]1CN(C)Cc1ccc(-c2ccccc2)cc1 | inactive
23 | C[C@@H]1CN([C@@H](C)CO)C(=O)c2cc(C#Cc3cccc(F)c3)cnc2O[C@H]1CN(C)Cc1ccccn1 | inactive
24 | C[C@H](CO)N1C[C@H](C)[C@@H](CN(C)C(=O)Nc2ccc(F)cc2)OCCCC[C@H](C)Oc2ccc(NC(=O)Nc3ccccc3)cc2C1=O | inactive
25 | COc1ccccc1C#Cc1ccc2c(c1)O[C@@H](CN(C)C(C)=O)[C@@H](C)CN([C@@H](C)CO)S2(=O)=O | inactive
26 | C[C@@H]1CCCCO[C@H](CN(C)S(=O)(=O)c2ccc(Cl)cc2)[C@H](C)CN([C@@H](C)CO)C(=O)c2cc(NC(=O)CCC(F)(F)F)ccc2O1 | inactive

Row | SMILES | cytotoxicity call
27 | C[C@@H]1CCCCO[C@@H](CN(C)Cc2ccc(C(F)(F)F)cc2)[C@H](C)CN([C@@H](C)CO)C(=O)c2cc(NC(=O)CCCN(C)C)ccc2O1 | inactive
28 | C[C@@H]1CCCCO[C@H](CN(C)C(=O)NC2CCCCC2)[C@@H](C)CN([C@@H](C)CO)C(=O)c2cc(NC(=O)c3ccncc3)ccc2O1 | inactive
29 | Cc1ccc(S(=O)(=O)Nc2ccc3c(c2)CC(=O)N([C@H](C)CO)C[C@H](C)[C@@H](CN(C)Cc2ccc(Oc4ccccc4)cc2)O3)cc1 | inactive
30 | C[C@H]1CN([C@@H](C)CO)C(=O)c2cc(C#CCc3ccccc3)cnc2O[C@H]1CN(C)CC1CCOCC1 | inactive
31 | Cc1ccc(S(=O)(=O)N(C)C[C@@H]2Oc3ccc(N(C)C)cc3CC(=O)N([C@@H](C)CO)C[C@@H]2C)cc1 | active
32 | C[C@@H]1CCCCO[C@H](CN(C)C(=O)NC2CCCCC2)[C@@H](C)CN([C@H](C)CO)C(=O)c2cc(NC(=O)c3ccccc3)ccc2O1 | inactive
33 | C[C@H](CO)N1C[C@H](C)[C@@H](CN(C)Cc2ccc(O)cc2)OCc2ccccc2-c2c(n(C)c3ccccc23)C1=O | inactive
34 | COc1ccc(CN(C)C[C@@H]2Oc3ccc(NC(=O)C4CC4)cc3CC(=O)N([C@@H](C)CO)C[C@H]2C)cc1 | inactive
35 | C[C@H]1CN([C@@H](C)CO)C(=O)c2cc(NC(=O)Nc3ccc(C(F)(F)F)cc3)ccc2O[C@H]1CN(C)S(C)(=O)=O | inactive
36 | CC1(COc2ccc3c(c2)ncn3-c2ccc3cccc(N4CCC(N)CC4)c3n2)COC1 | active
37 | C[C@@H]1CN([C@@H](C)CO)C(=O)Cc2cc(NS(=O)(=O)c3ccc(Cl)cc3)ccc2O[C@H]1CN(C)Cc1ccc(Cl)c(Cl)c1 | inactive
38 | CC(C)NC(=O)N(C)C[C@H]1Oc2c(NS(=O)(=O)c3cn(C)cn3)cccc2C(=O)N([C@@H](C)CO)C[C@@H]1C | inactive
39 | Cc1noc(C)c1S(=O)(=O)Nc1ccc2c(c1)C(=O)N([C@H](C)CO)C[C@H](C)[C@@H](CN(C)C(=O)Nc1ccccc1)OCCCC[C@H](C)O2 | inactive
40 | C[C@@H]1CN([C@@H](C)CO)S(=O)(=O)c2ccc(C#Cc3ccc(F)cc3)cc2O[C@H]1CN(C)S(=O)(=O)c1ccc(F)cc1 | inactive
41 | C[C@H]1CN([C@@H](C)CO)C(=O)Cc2cc(NS(=O)(=O)c3cccs3)ccc2O[C@H]1CN(C)Cc1ccc(Cl)c(Cl)c1 | active
42 | C[C@@H]1CN([C@@H](C)CO)C(=O)c2cc(NC(=O)Nc3ccc4c(c3)OCO4)ccc2O[C@H]1CN(C)Cc1ccc(Oc2ccccc2)cc1 | inactive
43 | Cc1ccc(S(=O)(=O)Nc2ccc3c(c2)C(=O)N([C@@H](C)CO)C[C@H](C)[C@H](CN(C)C(=O)Nc2cccc4ccccc24)OCCCC[C@H](C)O3)cc1 | inactive
44 | CC(C)[Si]1(C(C)C)OCc2cc(-c3ccc(-c4ccc(Cl)c(Cl)c4)o3)nc(-c3ccc(Oc4ccccc4)cc3)c21 | inactive
45 | COc1ccc2c3c(n(c2c1)C)[C@@H](CO)N(C[C@]13CN(C1)C(=O)c1ccncc1)C(=O)C1CCCCC1 | inactive
46 | CC(C)(C)OC(=O)C[C@@H]1CC=CC[C@@H](CC(=O)N[C@H](CO)Cc2ccccc2)C(=O)N[C@@H](C(C)(C)C)COC1=O | inactive
47 | COc1c(O)cc2oc3cc(O)c(CC=C(C)C)c(O)c3c(=O)c2c1CC=C(C)C [alpha-MANGOSTIN ] | active
48 | C[C@@H]1CN([C@@H](C)CO)C(=O)c2cc(NS(=O)(=O)c3ccc(Cl)cc3)ccc2O[C@@H](C)CCCCO[C@@H]1CN(C)S(=O)(=O)c1ccccc1 | active
49 | C[C@@H]1CN([C@H](C)CO)C(=O)c2cccc(NC(=O)c3ccc(-c4nccs4)cc3)c2O[C@H]1CN(C)Cc1ccc(C(F)(F)F)cc1 | inactive
50 | COc1ccc(S(=O)(=O)Nc2ccc3c(c2)C(=O)N([C@@H](C)CO)C[C@@H](C)[C@H](CN(C)S(=O)(=O)c2ccc(Cl)cc2)OCCCC[C@H](C)O3)cc1 | inactive
51 | C[C@@H]1CCCCO[C@@H](CN(C)Cc2ccccc2)[C@@H](C)CN([C@@H](C)CO)C(=O)c2cc(NC(=O)Nc3ccc(C(F)(F)F)cc3)ccc2O1 | active
52 | CC(C)NC(=O)N(C)C[C@@H]1Oc2ccc(NC(=O)C3CCCCC3)cc2CC(=O)N([C@@H](C)CO)C[C@H]1C | inactive

Row | SMILES | cytotoxicity call
53 | C[C@@H]1CN([C@H](C)CO)C(=O)c2cc(Br)cnc2O[C@@H]1CN(C)C(=O)Nc1ccc(F)cc1 | inactive
54 | C[C@@H]1CN([C@@H](C)CO)S(=O)(=O)c2ccc(C#Cc3ccncc3)cc2O[C@@H]1CN(C)S(=O)(=O)c1ccccc1 | active
55 | COc1ccc(OC)c(S(=O)(=O)N2[C@@H]3CC[C@@H](C3)[C@H]2c2nc3cccc(OCc4ccccc4)c3[nH]2)c1 | inactive
56 | C[C@@H]1CN([C@@H](C)CO)C(=O)Cc2cc(NC(=O)Nc3ccc(F)cc3)ccc2O[C@@H]1CN(C)Cc1ccc(Oc2ccccc2)cc1 | inactive
57 | O=S(=O)([O-])NC1CCCCC1.[Na+] | inactive
58 | O=C(N[C@H]1CC=CC[C@H](CC(=O)N(CCO)Cc2ccccc2)C(=O)N[C@H](Cc2ccccc2)COC1=O)OCC1c2ccccc2-c2ccccc21 | inactive
59 | CO[C@@H]1[C@@H](O[C@@H]2O[C@H](C)[C@@H](O[C@H]3C[C@@](C)(O)[C@@H](OC(=O)CC(C)C)[C@H](C)O3)[C@H](N(C)C)[C@H]2O)[C@@H](CC=O)C[C@@H](C)[C@@H](O)/C=C\C=C/C[C@@H](C)OC(=O)C[C@H]1OC(C)=O | inactive
60 | C[C@@H]1CN([C@H](C)CO)C(=O)c2cc(NC(=O)Nc3ccc(C(F)(F)F)cc3)ccc2O[C@H]1CN(C)S(C)(=O)=O | inactive
61 | Nc1ccn([C@@H]2O[C@H](CO)[C@@H](O)C2(F)F)c(=O)n1 | inactive
62 | C[C@H]1CN([C@@H](C)CO)C(=O)c2cc(NC(=O)CCN3CCOCC3)ccc2O[C@@H]1CN(C)C(=O)NC1CCCCC1 | inactive
63 | C[C@@H]1CCCCO[C@@H](CN(C)C(=O)NC2CCCCC2)[C@@H](C)CN([C@H](C)CO)C(=O)c2cc(NC(=O)Nc3ccc(C(F)(F)F)cc3)ccc2O1 | active
64 | C[C@@H]1CCCCO[C@H](CN(C)C(=O)Cc2ccccc2)[C@@H](C)CN([C@H](C)CO)C(=O)c2cc(NC(=O)Nc3ccc(F)cc3)ccc2O1 | inactive
65 | Cn1cnc(CCNC(=O)C[C@@H]2CC[C@@H]3[C@H](COC[C@H](O)CN3C(=O)Nc3ccc(Cl)cc3)O2)c1 | inactive
66 | COc1ccc(S(=O)(=O)Nc2ccc3c(c2)C(=O)N([C@H](C)CO)C[C@@H](C)[C@H](CN(C)C(=O)Nc2ccc(F)cc2)OCCCC[C@@H](C)O3)cc1 | inactive
67 | C[C@H]1CN([C@@H](C)CO)C(=O)Cc2cc(NC(=O)Nc3ccc4c(c3)OCO4)ccc2O[C@@H]1CN(C)C(=O)Nc1ccc(C(F)(F)F)cc1 | inactive
68 | C[C@@H]1CCCCO[C@H](CN(C)C(=O)Nc2ccc(F)cc2)[C@H](C)CN([C@H](C)CO)C(=O)c2cc(NC(=O)Cc3ccccc3)ccc2O1 | inactive
69 | O=C1c2cccc(O)c2C(=O)c2c(O)cccc21 | active
70 | C[C@@H]1CN([C@@H](C)CO)C(=O)Cc2cc(NC(=O)C3CC3)ccc2O[C@H]1CN(C)Cc1ccc(Oc2ccccc2)cc1 | inactive
71 | O=C(OCc1cccc(O)c1O[C@@H]1O[C@H](CO)[C@@H](O)[C@H](O)[C@H]1O)[C@]1(O)C(=O)[C@@H]2C=C[C@H]1c1c2ccc(O)c1O | inactive
72 | C[C@H](CO)N1C[C@H](C)[C@H](CN(C)S(=O)(=O)c2ccccc2)Oc2ccc(NS(=O)(=O)c3cn(C)cn3)cc2CC1=O | inactive
73 | CO[C@H]1O[C@H](CO)[C@@H](OC(=O)Nc2cccc(F)c2)[C@H](OC(=O)Nc2ccccc2-c2ccccc2)[C@H]1OC(=O)Nc1ccccc1-c1ccccc1 | active
74 | NC(=CS(=O)(=O)Cc1ccc(F)cc1)NO | active
75 | COc1ccc(C(=O)Nc2ccc(CN3C(=O)[C@@]4(O[C@@H](CC(=O)N(CCO)Cc5ccccc5)[C@H]([Si](C)(C)c5ccc(OC)cc5)[C@H]4C)c4ccccc43)cc2)cc1 | inactive
76 | C[C@@H]1CCCCO[C@@H](CN(C)Cc2ccc3c(c2)OCO3)[C@H](C)CN([C@H](C)CO)C(=O)c2cc(NC(=O)Nc3ccc4c(c3)OCO4)ccc2O1 | active
77 | C[C@H]1CN([C@@H](C)CO)S(=O)(=O)c2ccc(-c3ccc(F)cc3)cc2O[C@@H]1CN(C)S(C)(=O)=O | inactive
78 | CO[C@H]1CN(C)C(=O)c2ccc(NC(=O)Nc3cccc(Cl)c3)cc2OC[C@@H](C)N(C(=O)Nc2c(C)noc2C)C[C@H]1C | inactive

— the antibiotic and cytotoxicity screens of Wong et al. (2023)
